Among the data in PubChem BioAssay AID504465 (National Center for Advancing Translational Sciences (NCATS), 2011) are Potency values, retold here.

Out of some 2,100 compounds screened, about 210 (10%) were called active. Another 53% or so got no clear call; they are omitted. Calls follow the shape of the dose curve; as a rule, active = well fitted inhibition curve with a large enough effect; inconclusive = small, poorly fitted or top-dose-only effect, or effect the other way; inactive = no such curve, though single readings can be large or run the other way. This is one part of the list. A call without a number means that no potency is given here.
Potency is read from the fitted curve at half-maximal effect.

The test can be described thus: IN Cell qHTS Assay for Inhibitors of the mTORC1 Signaling Pathway in MEF (Tsc2-/-, p53-/-) Cells: Sytravon. Also: nearly all actives have a fitted effect of over 60% in size. The following applies: phospho-rpS6 immunofluorescence, 24 h; series mostly up to 38.3 µM. The source says:
NIH Molecular Libraries Probe Production Centers Network [MLPCN] NIH Chemical Genomics Center [NCGC] MLPCN Grant: NS059428-01 Assay Submitter (PI): Blenis, John; Hoffman, Greg; Harvard University NCGC Assay Overview: Thee mammalian target of rapamycin (mTOR) is an intracellular serine/threonine kinase Aberrant regulation of mTOR signaling plays a causative role in a number of human diseases, including cancer, benign tumors such as lymphangioleiomyomatosis (LAM) and Tuberous Sclerosis Complex (TSC), and metabolic diseases such as diabetes and obesity. This project aims to identify inhibitors of ribosomal protein S6 (rpS6) phosphorylation. The phosphorylation of rpS6 is a key event downstream of mTOR activation. The assay uses a phospho-specific antibody of phospho-rpS6 to detect inhibitors of mTOR activation. Mutations in the Tsc1 and Tsc2 genes are the underlying genetic lesions responsible for TSC, causing constitutive activation of the mTORC1 pathway and leading to profound effects on cell metabolism. Aberrant metabolism in cancer has recently received significant attention as a target to develop therapeutic agents in the treatment of cancer1. As Tsc2-/- cells have lost the ability to respond to energy and growth factor deprivation, these cells are unable to properly down regulate cellular biosynthetic processes in response to metabolic stress, and are thus extremely sensitive to glucose deprivation-induced death.2 A central goal of this project is to explore the unique cell survival and metabolic properties of cells with Tsc1 or Tsc2 by screening for compounds that selectively target the Tsc2-/- MEFs by screening both Tsc2-/- and WT MEF cell lines. We hope to better understand these aspects of TSC physiology in order to exploit them for therapeutic benefit.
NCGC IN Cell Assay Protocol: For quantitative high throughput analysis of mTORC1 signaling, we developed a cell-based assay for immuno-fluorescence based detection of rpS6 phosphorylation on the Acumen Explorer that will be used a platform for the primary small molecule screen. Mouse embryonic fibroblasts (MEFs) are cultured in 1536-well plates using DMEM + 10% FBS. Twenty-four hrs after plating, test compounds (solubilized in DMSO) are delivered and incubated with the cells for 24 hrs at 37 degree Celsius. Following the incubation, media with compound is aspirated and the cells are fixed in 4% paraformaldehyde (PFA) containing PBS + 0.2% TX-100. Next, PFA is aspirated, cells are washed two times with PBS plus 0.2% TX-100 and the cells are blocked for 1 hr at room temperature (blocking buffer: LiCOR Blocking Buffer plus 0.2% TX-100). This is followed by aspiration and staining with Alexa-488 conjugated-phospho-rpS6 Ser235/236 antibody for 2 hours at room temperature (Cell Signaling Technology # 4803, 1:50 dilution in blocking buffer). Cells are washed two times with PBS plus 0.2% TX-100, and stained with 10 uM propidium iodide (PI) for 20-25 minutes for cell number measurement (1:500 dilution of Hoescht staining is also added for IN Cell imaging). Active wells which are selected (based on Acumen results) are imaged on the IN Cell 1000 (GE Healthcare) using the D360/40X and HQ480/40X excitation filters for the Hoechst and Alexa-488 cytoplasmic stains, respectively. The fluorescence emission filters used were HQ460/40M and HQ535/50M for the Hoechst and Alexa-488 cytoplasmic stains, respectively. The normalized phospho-S6 staining is calculated as the ratio of […] for the single concentration rapamycin control (7.5 nM) and DMSO columns. […] Inhibition of the pathway is defined based on the normalized phospho-S6 intensity in rapamycin treated cells. Each treatment is reported as the % positive cells in the well, where thresholds are defined by selecting wells with the highest and lowest signal and differentiating between the % non-active and % active populations. […]
In the case of `COc1ccc2nc(NC(=O)c3nc(S(=O)(=O)Cc4cccc(C)c4)ncc3Cl)sc2c1`, the Potency is 16.5 µM (active).

As for `CCc1ccc(-n2nc(C)c3c2NC(=O)CSC3c2ccc(OC)cc2OC)cc1` (centres undefined), the Potency entry is “inactive”. With `Cc1cccc(CN2CC=C(c3noc(CCC(=O)Nc4ccc(C)c(F)c4)n3)CC2)c1` the entry was “inactive”; with `Cc1ccc(-n2c(/C=C/c3ccc(Br)s3)nc3ccccc3c2=O)cc1C`, “inactive”.

With `CCOc1ccc(NC(=O)c2cccn(Cc3cccc(Cl)c3)c2=O)cc1`, the Potency result was “inactive”. With `O=c1oc2ccccc2cc1-c1cn2cc(Cc3ccc(F)cc3)sc2n1` the figure was 1.65 µM (active). With `CCOc1ccc(NC(=O)c2cc3c(C)nn(-c4ccccc4)c3s2)cc1`, the Potency is 14.7 µM (active). With `O=C(Nc1ccccc1)N(Cc1ccc2c(c1)OCO2)C1CCN(Cc2ccccc2)CC1`, the Potency entry was “inactive”.

As for `Nc1c(C(=O)Nc2cccc(Br)c2)sc2nc3c(cc12)N1CCC3CC1`, the Potency result is “inactive”.
